Out of some 340,000 compounds screened, about 6,200 (1.8%) were called active. Where a call stands in place of a potency, no number is given. Inconclusive results (about 10%) are left out. This is one part of a sample in which actives are shown more often than they occur. Unmarked numbers belong to inactive results. The call rests on the fitted dose curve; in most records, active means well fitted activation curve with a large enough effect; inconclusive means small, poorly fitted or top-dose-only effect; inactive means no such curve, though single readings can be large or run the other way.
Potency means the concentration at half of the fitted maximal effect.

The nature of the assay: A quantitative high throughput screen for small molecules that induce DNA re-replication in SW480 colon adenocarcinoma cells. Further: nearly all actives have a fitted effect of over 55% in size. As to conditions: Hoechst DNA content imaging, 48 h; series mostly up to 46.1 µM. The source says: H Molecular Libraries Probe Production Network [MLPCN] NIH Chemical Genomics Center [NCGC] MLPCN Grant: Fast Track K99 CA136555 Assay Provider: Melvin DePamphilis, NICHD, NIH Assay Overview Eukaryotic cells normally restrict genome duplication to once per cell division. When this process is aberrant, DNA re-replication occurs when cells reinitiate DNA replication before the first round of replication is complete. DNA re-replication induces the DNA damage response, arrests cell proliferation, and triggers apoptosis. The cell cycle components cyclin A, Cdt-1, Cdc6 and geminin are critical regulators of this process and their misregulation results in DNA re-replication in normal and cancer cells. To identify compounds that induce re-replication in normal cells, an image-based assay was used to measure DNA content of nuclei, as detected by the fluorescent DNA binding dye, Hoechst. Cell nuclei were imaged by a fluorescence scanning plate imager and compounds that induce DNA re-replication were identified by the increase of nuclei with elevated fluorescence intensity
For screening, 250 cells in 5 uL/well were dispensed into black clear 1536-well plates (Aurora) using a solenoid-based dispenser. Following transfer of 23 nL compound or DMSO vehicle by a pin tool, the plates were incubated 48 hr at 37 C and 5% CO2. After addition of 1 uL/well Hoescht stain, the plates were incubated 40 min at 37 C, 5% CO2 and total intensity of fluorescent objects (nuclei) were enumerated by an Acumen Explorer Ex3 (TTP LabTech) fluorescence scanning plate imager (405 nm excitation, 500-530 nm emission). Keywords: NIH Roadmap, MLPCN, MLI, MLSMR, qHTS, NCGC, DNA replication, cancer
With `COc1ccc2oc(=O)cc(-c3cc4ccccc4o3)c2c1`, the Potency entry is “inactive”.

Regarding `Cc1cc(C)nc(Nc2n[nH]c(-c3ccccc3N)n2)n1`, the Potency was 29.1 µM (active).

As to `COc1ccc(S(=O)(=O)N2C[C@H]3CON(C)[C@H]3C[C@H]2c2cccc(Br)c2)cc1`, the re-replication activation was -5.21% [at 9.22 µM].

As for `COc1cc(C(=O)CCc2ccc3c(c2)OCO3)cc(OC)c1OC`, the Potency result was “inactive”. On the same count and under the same terms, for `C=CCC[C@H](Cc1ccc(F)cc1)C(=O)OC[C@H](C)NC(=O)[C@H](CC=C)CC(=O)N(CCO)Cc1ccccc1` the value was “inactive”; for `COC(=O)Cc1c(-c2[nH]c3ccccc3c2CC(=O)OC)[nH]c2ccccc12`, “inactive”. For `CCN(CC)C(=O)c1sc2nc(-c3ccccc3)ccc2c1N`, the Potency was 20.6 µM (active). For `CC[C@]1(C(=O)OC)[C@H]2C(=O)N(Cc3ccccc3)C(=O)[C@H]2[C@H]2CN=C(SCc3ccccc3)N21`, the Potency entry is “inactive”. On the same count and under the same terms, the value for `CSc1ncccc1C(=O)Nc1cccc(S(=O)(=O)N2CCOCC2)c1` was “inactive”; that for `CC(=O)N1CCc2ccc(N)cc21` was “inactive”. Turning to `O=[N+]([O-])c1ccc(COc2ccccc2CN2CCOCC2)cc1`, the re-replication activation was -7.64% [at 9.22 µM]. On to `Cc1ccc(-c2nn(-c3ccc(F)cc3)cc2C(=O)NCC(c2cccs2)N2CCOCC2)cc1` (stereo not drawn), for which the Potency was 23.1 µM (active). Consider `Cc1c[n+]([O-])ccc1[N+](=O)[O-]`, for which the Potency entry is “inactive”. Take `COc1ccc(-c2c(-c3ccc(OC)cc3O)nc(C)nc2C(F)(F)F)cc1`: the Potency entry was “inactive”.

Consider `CCOC(=O)c1sc(NC(=O)COc2ncnc3ccccc23)c(C(=O)OCC)c1C`, for which the Potency result was “inactive”. The same measure, in the same setting: for `COc1cccc(C(=O)NC(=O)Nc2nc(C)cc(C(F)(F)F)n2)c1` the value was “inactive”; for `COc1cc(OC)cc(C(=O)NCC(=O)N2CCCCCCC2)c1`, “inactive”; for `CC1CN(C(=O)c2ccc([N+](=O)[O-])s2)CC(C)O1` (stereo not drawn), “inactive”. On the same count and under the same terms, for `C(=N/Nc1cc(N2CCOCC2)nc(N2CCOCC2)n1)/c1ccccc1` the value was 5.8 µM (active); for `CCNC(=O)CSc1nc(-c2ccccc2)cs1`, “inactive”. Same read-out and setting: the value for `Cc1ccc(C(=O)N/N=C/c2cccc3ccccc23)cn1` was “inactive”. With `CCOc1ccccc1NC(=O)Cc1cccs1`, the Potency result was “inactive”. On the same count and under the same terms, the value for `O=C1/C(=C\c2cccnc2)CN(Cc2ccccc2)C/C1=C\c1cccnc1` was 0.13 µM (active).

In the case of `CC(=O)Oc1ccccc1C1=NN(C(C)=O)C(c2ccccc2)C1` (stereo not drawn), the Potency result is “inactive”. The same measure, in the same setting: the value for `O=C(CC1SC(N2CCOCC2)=NC1=O)Nc1ccccc1F` (stereo not drawn) was “inactive”. The same measure, in the same setting: for `CCCN(C(=O)COC(=O)CNS(=O)(=O)c1ccc(NC(C)=O)cc1)C1CCS(=O)(=O)C1` (stereo not drawn) the value was “inactive”; for `Cc1ccc(S(=O)(=O)N(CC(=O)Nc2cccc([N+](=O)[O-])c2)Cc2ccc(Cl)cc2)cc1`, 8.2 µM (active). Regarding `COCCCN1C(=O)C(=O)/C(=C(/O)c2ccc3c(c2)CC(C)O3)C1c1cccnc1` (stereo not drawn), the Potency result is “inactive”. On the same count and under the same terms, the value for `CCc1nnc(NC(=O)CCCSc2nc3ccccc3[nH]2)s1` was “inactive”; that for `C=CCSc1nc(Cc2ccc(Cl)cc2)nc2ccccc12` was “inactive”; that for `COc1ccccc1C1C2=C(COC2=O)Nc2cc3c(cc21)OCO3` (stereo not drawn) was “inactive”.

For the compound `FC(F)(F)c1nnc2c3ccccc3c(Cl)nn12`, the Potency was 2.59 µM (active). Same read-out and setting: for `Cc1c(C(=O)Nc2ccccn2)oc2ccc(Br)cc12` the value was “inactive”; for `CC(C)(C)OC(=O)NNc1c2ccccc2nc2ccccc12`, “inactive”. Same read-out and setting: the value for `CCOc1ccc2nc(NC(=O)CSc3nc4c(c(=O)n(C)c(=O)n4C)n3CC)sc2c1` was “inactive”. On the same count and under the same terms, for `CC(CN1CCOCC1)c1ccccc1` (stereo not drawn) the value was “inactive”. For the compound `O=C(Nc1ccccc1Cl)Nc1cccc2cccnc12`, the Potency entry is “inactive”. Same read-out and setting: the value for `CCC(C)N1C(=O)S/C(=C/c2ccc(Sc3nc4ccccc4[nH]3)o2)C1=O` (stereo not drawn) was 18.4 µM (active); that for `S=C(Nc1ccccc1)Nc1ccc2ccccc2c1` was “inactive”; that for `COc1ccc(S(=O)(=O)N(CC(=O)N/N=C/c2ccccc2C(=O)O)c2ccccc2OC)cc1` was “inactive”. Same read-out and setting: the value for `CC1CCCCC1NC(=O)COc1ccc(C#N)cc1` (stereo not drawn) was “inactive”; that for `CN1CCN(CCCNC(=O)c2ccc(/C=C3\Oc4ccccc4N(Cc4ccc(Cl)cc4)C3=O)cc2)CC1` was “inactive”; that for `CCC1=Nc2cc(C(=O)NCCCN3CCOCC3)ccc2Sc2ccc(Br)cc21` was “inactive”. The same measure, in the same setting: the value for `c1ccc(-c2cc3c(NCC4COc5ccccc5O4)ncnc3s2)cc1` (stereo not drawn) was 18.4 µM (active); that for `CCCN1C2CCCC1CC(NC(=O)NC13CC4CC(CC(C4)C1)C3)C2` (stereo not drawn) was “inactive”. As for `CCOc1ccccc1CNS(=O)(=O)c1cc(-c2cc(C)no2)ccc1C`, the Potency entry is “inactive”. In the case of `CN1C(c2ccc(F)cc2)=CS/C1=C(/C#N)c1nnc2n1-c1ccccc1SC2`, the Potency result is “inactive”. Regarding `O=C(c1ccccc1)N1N=C(c2ccccc2O)CC1c1ccc(Br)cc1` (stereo not drawn), the Potency entry was “inactive”.

(Values after PubChem BioAssay AID624297 (National Center for Advancing Translational Sciences (NCATS), 2012).)
